# PubChem BioAssay AID504582 (Broad Institute, 2011)
# The campaign covered roughly 340,000 compounds. About 2,300 (0.68%) were called active. For the sample, actives were picked, then their nearest neighbours and some compounds at random. Values without a mark were called inactive. Rule as the data show it: active = growth rescue above about 28% (passing the limit was not always enough); inconclusive = no clear call, values can overlap the other calls.
# Assay: rescue of yeast from PfHsp40 toxicity, primary screen, S. cerevisiae, ATP luminescence (AID 504582);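 also: yeast W303a lacking pdr1 and pdr3 grown in galactose medium; growth measured after three days at 30 °C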
# Details: S. cerevisiae expressing PfHsp40, growth rescue, at 12.5 µM, stronger effect = higher value
row,SMILES,growth rescue
1,COc1ccc(NC(=O)/C(Cl)=C(/Cl)S(=O)Cc2ccc(C)cc2)cn1 (configuration not stated),278% (active)
2,CCN(CC)c1ccc(/C=N/NC(=O)c2cnccn2)c(O)c1,77.4% (active)
3,COCCCNC(=S)N1CCCC(c2nc3cc(C)c(C)cc3[nH]2)C1 (configuration not stated),-0.694%
4,CCCNC(=O)CSc1nc(Cc2ccccc2)nc2ccccc12,1.34%
5,CCOC(=O)N1CCN(C(=O)C(=O)Nc2sc3c(c2C#N)CC(C)(C)OC3)CC1,-1.13%
6,Cc1ccc2c(c1)N(CC(=O)N1CCOCC1)C(=O)CO2,-0.417%
7,CCc1ccc(NC(=O)NC(C)c2ccc3c(c2)OCO3)cc1 (configuration not stated),1.14%
8,Cc1ccc(-n2c(C)nnc2SCC(=O)NC2CC2)cc1,0.655%
9,CCC(O)CNc1nc(-n2nc(C)cc2C)nc2sc3c(c12)CC(C)(C)OC3 (configuration not stated),0.423%
10,Cc1cccc(-c2oc3ccc(-c4ccc5c(c4)OCO5)cc3c2C#Cc2cncn2C)c1,0.141%
11,O=S(=O)(c1cccc2nonc12)N1CCN(c2cccc(Cl)c2)CC1,1.52%
12,Cc1ccc2c(c1)C(c1ccccc1)N(C(=O)c1ccc(S(=O)(=O)N3CCOCC3)cc1)CC(=O)N2 (configuration not stated),72.7% (active)
13,O=C(CSc1ccc(-c2ccc(-n3cccn3)cc2)nn1)Nc1ccc([N+](=O)[O-])cc1,0.191%
14,COc1ccc2c(c1)c1ncn(Cc3ccccn3)c(=O)c1n2C,-0.652%
15,Cc1cccc(-c2nc(Nc3ccc(O)cc3)c3ccccc3n2)c1,101% (active)
16,O=C(Nc1sc2c(c1C(=O)O)CCC2)c1ccccc1F,0.175%
17,COc1cc(/C=C2\Oc3ccc(C#Cc4ccc(O)cc4)cc3C2=O)cc(OC)c1,-1.52%
18,COC(=O)[C@@H]1C[C@@]2(O)[C@H](O)[C@H](O)[C@H](O)C[C@H]2N1Cc1ccc(C(C)(C)C)cc1,29% (active)
19,O=C(O)c1ccc(N/N=C/c2cn(-c3ccccc3)nc2-c2cccs2)cc1,0.668%

row,SMILES,growth rescue
1,CC[C@]12c3[nH]c4ccc(OC)cc4c3CCN1C(=O)C(CC(=O)NCc1ccco1)C[C@@H]2C(=O)N1CCN(C(=O)C2CC2)CC1 (some centres not stated),-1.76%
2,O=C(NNC(=O)c1cc(S(=O)(=O)N2CCCCC2)ccc1Cl)c1ccccc1O,91.7% (active)
3,S=C(NCCC1=CCCCC1)Nc1ccccc1,9.46%
4,O=C(/C=N/O)Nc1ccccc1,-1.81%
5,Cc1ccc2c(C)c(C(=O)N(C)CCC3CCCCO3)oc2c1C (configuration not stated),15.7%
6,Brc1ccc(-c2n(-c3ccccn3)c3ccccc3[n+]2-c2ccccn2)cc1,0.665%
7,O=C(/C=C/c1ccccc1)Oc1coc(CSc2ncccn2)cc1=O,1.58%
8,CCc1cc(C(=O)c2ccc(OC)cc2)c(NC(=O)CN2CCN(C)CC2)s1,-1.5%
9,COc1cccc(CNC(=O)CCC2CCCN(C(=O)c3cc(C)[nH]n3)C2)c1 (configuration not stated),1.27%
10,Cc1ccc(C)c2[nH]c(=O)c(CN(Cc3cccnc3)C(=S)NCc3ccco3)cc12,0.529%
11,CC1(C)CC(=O)c2c(n(S(=O)(=O)c3ccccc3)c3ccc(NS(=O)(=O)c4ccccc4)cc23)C1,-0.451%
12,COc1ccc(C(=O)Nc2cc(C)c(NC(=O)c3ccccc3OC)cn2)cc1,1.75%
13,Cc1cccc(C)c1NC(=O)CCCSc1nnc(-c2ccco2)n1-c1ccccc1,0.934%
14,COC(=O)c1sc(N)c(C(=O)OC)c1COC(=O)CNS(=O)(=O)c1ccc(C)cc1,0.164%
15,Cc1nn(C)cc1C(=O)Nc1ccccc1Br,0.045%
16,O=C(O)c1cc2ccccc2c(=O)s1,-1.29%
17,O=S(=O)(NCCCc1ccccc1)c1ccc(Br)cc1,7.99%
18,Cc1cc(NC(=O)CN2CCCC(C)C2)n(-c2nc3ccccc3s2)n1 (configuration not stated),-1.25%
19,CCC(=O)Nc1sc(C(=O)Nc2ccccc2)c(C)c1C(=O)OC,4.36%

row,SMILES,growth rescue
1,O=S(=O)(NCc1ccccc1)c1ccc(S(=O)(=O)N2CCCC2)cc1,0.759%
2,O=C(CNC(=O)c1ccc(-c2ccccc2)cc1)OCc1ccc(Cl)cc1,-0.241%
3,Cc1c(C(=O)NCCN2C(=O)S/C(=C\c3cccs3)C2=O)cccc1[N+](=O)[O-],0.66%
4,CCOC(=O)C1CCCN(C(=O)CN(c2ccc(OC)cc2)S(=O)(=O)c2c(C)noc2C)C1 (configuration not stated),0.46%
5,Cc1ccc(OCC(O)CN2CCN(CC(O)COc3ccc(C)cc3Cl)CC2)c(Cl)c1 (configuration not stated),65.8% (active)
6,O=C(O)c1cc2c(cc1NC(=O)c1c(F)cccc1Cl)OCCCO2,-1.32%
7,O=C(NN=Cc1ccccc1)c1ccccc1,0.391%
8,COc1ccc2[nH]c3c(C)c4cc[n+](C)cc4c(C)c3c2c1,122% (active)
9,CC(=O)Nc1ccccc1NC(=O)c1cc(C)cc(C)c1,51.5% (active)
10,O=C(N[C@@H](Cc1c[nH]c2ccccc12)C(=O)O)OCC1c2ccccc2-c2ccccc21,-1.08%
11,Cn1c(C(=O)OC(C(=O)NC2CCCCC2)c2ccccn2)cc2sccc21 (configuration not stated),1.92%
12,CC(=O)Nc1nc(N(C)C)nc(N(C)C)n1,1.85%
13,COc1ccc(C(=O)NC(=S)NC2CCCCC2)cc1,0.972%
14,CCC(CC)NC(=O)/C=C/c1cccc([N+](=O)[O-])c1,-2.62%
15,Cc1ccsc1-c1nc(CSCC(=O)NCCN2CCCC2)c(C)o1,35.6% (active)
16,N#CCc1ccc(NC(=O)c2ccccc2C(=O)Nc2ccc(CC#N)cc2)cc1,-0.068%
17,CCCCn1nc(C(=O)Nc2cccc(C(=O)NC3CC3)c2)c2ccccc2c1=O,1.46%
18,COc1ccccc1OCC(=O)Nc1c2c(nn1-c1ccc(F)cc1)CS(=O)(=O)C2,3.47%
19,COc1ccc(CNC(=O)COC(=O)C2=Cc3ccccc3OC2)cc1,0.075%
